# A selection: hits, their analogues and other compounds. The true share with any hit is near 3%.
# KCNH2 3.1 inh: KCNH2 3.1 (human) potassium channel inhibition. U2OS KCNH2 3.1, thallium flux FluxOr; active compounds read low. activity change, % (tested at about 1.8 µM). 0.95% of 340,000 active;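 active = maximum activity change below -70%; inconclusive = maximum activity change from -70% to -50%; inactive = maximum activity change above -50%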;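 note: thallium influx rate constant from kinetic fluorescence after stimulation buffer; % is set by controls: 0 for no effect and ±100 for the full control effect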
#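 Measured as rate of thallium-driven FluxOr signal in transduced U2OS cells carrying the 3.1 channel, read kinetically for 2 min upon stimulation; values are rate constants scaled to DMSO control wells.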
# hERG WT inh: inhibitors of human wildtype KCNH2 potassium channel; Q12809; U2OS, BacMam KCNH2, thallium flux FluxOr; active compounds read low; activity change, % at 1.84 µM; 0.37% of 340,000 active; AID 720551;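 active = maximum activity change below -70%; inconclusive = maximum activity change between -70% and -50%; inactive = maximum activity change above -50%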; note: % is set by controls: 0 for no effect and ±100 for the full control effect
#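 U2OS cells transduced with wild-type KCNH2 virus are loaded with FluxOr dye for 45 min, and thallium flux is measured in kinetic reads before and after stimulation buffer. Rate constants are normalized to DMSO controls.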
# LDHA inh: inhibitors of human lactate dehydrogenase A. purified LDHA, NADH/diaphorase-resazurin fluorescence; active compounds read low. activity change, % (values are at about 110 or 230 µM). 0.15% of 480,000 active. AID 1347041; in the data active = activity change below about -30%; inconclusive = mostly about -25% to -30%;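 note: plate controls were DMSO wells for no effect and wells without enzyme for full effect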
#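 Enzyme activity of human lactate dehydrogenase 5 (2 nM; 0.06 mM NADH, 0.2 mM pyruvate, 5 min, RT) is measured via a resazurin/diaphorase fluorescence readout of residual NADH.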
# Chronic BCR inh: blocks chronic active B-cell receptor signaling. 0.05% of 340,000 active. Potency, µM (titrated, usually from 46.1 µM), for inactives: at the highest dose activity change, negative = inhibition, usual class: inhibitors. ABC-DLBCL IkBa-CBG/CBR reporter, luminescence ratio, 4 h. AID 493014; active = well fitted inhibition curve with a large enough effect in the signal ratio, with a control signal flat, not every such curve was filed as active; inconclusive = small, poorly fitted or top-dose-only effect, or effect the other way, or a change in a side signal; the % refers to the signal ratio;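 note: potency is the fitted concentration of half-maximal effect; plate controls were basal doxycycline-induced cells for no effect and cells given 10 µM MG132 for full effect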
#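 Doxycycline induced both beetle luciferases in TMD8 lymphoma cells; IKK-driven degradation limits the IkappaBalpha-fused green signal, while red luminescence normalises for cell number and nonspecific effects. Compounds tested up to 46 uM, 4 hrs.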
# ClpP mod: qHTS Assay for Activators of ClpP. 1.9% of 340,000 active. Potency, µM (top dose mostly 57.5 µM), inactives show top-dose activity change, negative = active. AID 651965, 2013. purified B. subtilis ClpP, FRET peptide cleavage, 20 min. ATP-dependent Clp protease proteolytic subunit (Bacillus subtilis (strain 168)), P80244; active = well fitted falling curve with a large enough effect; inconclusive = small, poorly fitted or top-dose-only effect; inactive = no such curve, though single readings can be large or run the other way; note: potency is the fitted concentration of half-maximal effect; the source files actives as falling curves though it sought activators and does not explain the sign; nearly all actives have a fitted effect of over 65% in size
#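 Purified B. subtilis ClpP, 10 microg/mL final in Tris/HCl pH8 with KCl, BSA, glycerol and Tween-20, cleaved an Abz/nitrotyrosine-quenched decapeptide. Fluorescence (ex 320, em 430) was read at 0 and 20 min at room temperature. Delta was normalized to 5.8 microM ADEP and DMSO/no-enzyme controls.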
# ALOX12 inh: ALOX12 (human) lipoxygenase inhibition | P18054 | purified 12hLO, xylenol orange hydroperoxide absorbance | Potency, µM (highest dose often 108 µM), for inactives: at the highest dose activity change, negative = inhibition, usual class: inhibitors | AID 1671190 | 1.1% of 580,000 active; active = well fitted inhibition curve with a large enough effect; inconclusive = small, poorly fitted or top-dose-only effect, or another doubt; inactive = no such curve, though single readings can be large or run the other way; note: potency is the fitted concentration of half-maximal effect; % is set by controls: 0 for no effect and ±100 for the full control effect
#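 Purified human 12hLO at 150 nM in 25 mM Hepes, 0.01% Triton X-100, pH 7.0, preincubated 15 min at room temperature with compound. Reaction started with 40 uM arachidonic acid, 30 min at room temperature. Hydroperoxide measured by Fe-xylenol orange, 573/405 nm absorbance ratio.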
# Numbers without * were called inactive; i = inactive; ? = inconclusive; nt = not tested or not shown.
SMILES,KCNH2 3.1 inh,hERG WT inh,LDHA inh,Chronic BCR inh,ClpP mod,ALOX12 inh
Cc1ccc(-c2cc3ccccc3[nH]2)c(C)c1,nt,nt,10.5,nt,nt,-47.7%
CCCOc1ccc(C(=O)C(CCC(CNC(C)(C)C)C(=O)c2ccc(OCCC)cc2)CNC(C)(C)C)cc1 (stereo not drawn),nt,nt,-2.8,nt,nt,?
CC(C)(C)NC(=O)CCc1nnc(Cc2c[nH]c3ccccc23)o1,-109.7*,-12.5,-0.1,?,-4.0%,-14.3%
Cc1cc(Nc2ccccc2C)c2c([N+](=O)[O-])cc(C)c(C)c2n1,nt,nt,-1.5,nt,nt,6.5%
N#CCNC(=O)c1nn2c(C(F)(F)F)cc(-c3ccccc3)nc2c1Br,3.6,-7.0,-4.6,1.7%,-0.3%,-1.8%
COc1ccc2c(c1)NC(c1cc(Cl)cc(Cl)c1O)c1cccn1-2 (stereo not drawn),-0.4,i,1.3,0.6%,nt,31.6µM*
CC1C/C(=N\NC(=S)NCc2ccccc2)CC(C)(C)C1 (stereo not drawn),-4.1,15.5,-1.0,16.9%,0.6%,?
CC(/C=N/NC(=O)c1ccc(CN2c3cccc4cccc(c34)S2(=O)=O)cc1)c1ccccc1 (stereo not drawn),-84.1*,0.7,0.8,-2.7%,?,17.0%
CN1[C@@H](CCC(=O)N2CCOCC2)CNC(=O)[C@@H]2[C@H]1CCN2Cc1nc2ccccc2n1C,nt,nt,nt,nt,nt,71.4%
C[n+]1cccc(C(=O)NCC2CCCO2)c1 (stereo not drawn),10.8,10.7,-17.4,1.7%,-15.3%,15.8µM*
CCc1ccc(CN2CCC(Oc3cc(C(=O)NC4CC4)ccc3OC)CC2)cc1,-97.3*,-108.2*,-2.4,nt,-3.0%,-5.4%
O=C(NC1CCCc2c1[nH]c1ccccc21)c1n[nH]c2c1CCCC2 (stereo not drawn),nt,nt,nt,nt,nt,22.4µM*
O=C(Nc1cccc2ccccc12)O[C@@H]1CO[C@H]2[C@@H]1OC[C@@H]2NC(=S)Nc1cccc2ccccc12,nt,nt,nt,nt,nt,50.1µM*
Cc1ccccc1C(=O)/C=C/c1cccnc1,nt,nt,8.9,nt,nt,-13.2%
COc1ccc(CC(=O)NNC(=O)c2cc(Cl)ccc2OC)cc1,-8.4,-0.1,-3.9,-0.3%,28.2µM*,-16.0%
O=C(Nc1nnc(SCC(=O)N2CCCCC2)s1)c1ccc(F)cc1F,11.2,-152.4*,-0.2,7.4%,-0.3%,-14.4%
C[C@@H]1CCC(=O)N(C[C@@H](C)CSc2ccc(Br)cc2)CC1,-112.5*,-1.4,3.3,15.9%,-0.2%,?
CCCCCCc1ccc(N=Cc2ccc(OCC(C)CC)cc2O)cc1 (stereo not drawn),nt,nt,5.5,nt,nt,8.2%
CN1CCC(=O)N([C@H](CSc2ccccc2)c2ccccc2)CC1,-124.1*,13.1,-3.9,?,-6.7%,2.9%
CC1C(=O)N(Cc2ccc([N+](=O)[O-])cc2)c2ccccc2N1C(=O)c1c(F)cccc1F (stereo not drawn),-1.5,-79.4*,-0.4,-0.7%,-2.6%,0.0%
C=CCc1ccc(OCC(O)CN2CCN(Cc3ccc(Cl)cc3)CC2)c(OC)c1 (stereo not drawn),-83.3*,-49.7,-4.5,?,0.6%,?
CC(C)(C)NC(=O)COC(=O)c1snc(C(=O)NC2CCCCC2)c1N,-4.3,-4.6,-8.9,?,28.2µM*,0.6%
O=C1CCN(S(=O)(=O)c2ccccc2)CCCN(C(=O)c2cccc3[nH]ccc23)CCN1,nt,nt,nt,nt,nt,20.6%
CNS(=O)(=O)c1ccc(NC(=O)c2cc3ccccc3oc2=O)cc1,nt,nt,-0.6,nt,nt,-1.0%
Nc1nc2c(s1)C(c1ccccc1OCc1ccccc1Cl)CC(=O)N2 (stereo not drawn),nt,nt,82.5,nt,nt,0.891µM*
CCOC(=O)c1cc(=O)n2c(nc3ccccc32)[nH]1,nt,nt,-12.5,?,3.9%,17.2%
COC(=O)c1cc(S(=O)(=O)N(C)CC(=O)Nc2ccc(Cl)cc2C)cn1C,nt,nt,3.2,nt,nt,-6.7%
Cc1cccc(/C=C/C(=O)O)c1C,nt,nt,0.3,nt,nt,?
Cc1ccc(S(=O)(=O)Cn2nnnc2C(c2ccccc2)N2CCN(c3ncccn3)CC2)cc1 (stereo not drawn),0.9,-1.0,-3.0,-0.8%,-13.3%,0.0%
Cc1nn(-c2ccc(F)cc2)c2nc(N)c(C#N)c(-c3ccc(O)c(O)c3)c12,14.8,-4.8,5.0,1.8%,1.2%,?

# Screens deposited in PubChem BioAssay by National Center for Advancing Translational Sciences (NCATS).
